Reference: PubChem BioAssay (NCATS)
Active and inactive are the calls of the source. Calls come from the whole dose curve; as a rule, active = well fitted inhibition curve with a large enough effect; inconclusive = small, poorly fitted or top-dose-only effect; inactive = flat fitted curve, though single readings scatter. Where a SMILES comes first, the peptide text is derived from it.

Target: Luciferin 4-monooxygenase (Photinus pyralis) (UniProt P08659)
Test: Primary firefly luciferase (FLuc) qHTS assay for identification of artifact compounds. (AID 1845220); note: nearly all actives have a fitted effect of over 60% in size
Settings: purified firefly luciferase, luminescence, 5 min; series mostly up to 54.1 µM; activity change, negative = inhibition: at the top concentration
Text: PI: Alexander Tropsha Ph.D.
UNC Eshelman School of Pharmacy
University of North Carolina, Chapel Hill, North Carolina
Hits from high-throughput screening (HTS) of chemical libraries are often false positives due to their interference with the assay detection technology. In response to this problem, we generated the largest publicly available library of chemical liabilities and developed a free webtool to predict HTS artifacts, both of which are described herein. More specifically, we generated, curated, and integrated HTS datasets for thiol reactivity, redox activity, and luciferase (firefly and nano) activity. Using these curated datasets, we developed and validated several Quantitative Structure-Interference Relationship (QSIR) models to predict nuisance behavior. […] These models were employed for virtual profiling of the National Center for Advancing Translational Science's (NCATS) in-house library, and 256 compounds for each assay were selected for the experimental validation of nuisance behavior. The BA for these external predictions ranged from 58 to 78% for compounds within the applicability domains of the models. […] The models developed in this study, along with aggregation models previously developed by our group (SCAM Detective) were implemented in "Liability Predictor," an online tool which may be used as part of chemical library design or for triaging HTS hits. Both the models and the curated datasets are publicly available at https://liability.mml.unc.edu/.
SEQUENCE No. (e.g., 1, 2, 3, etc.); […] (e.g., Cells, Incubation, Reagent, etc.); VALUE; DESCRIPTION.
1; Reagent; 3 uL; Luciferase substrate mixture.
2; Compounds and control; 16 nL; Kalypsis pin tool (Wako USA) equipped with a 1536-well pin head.
4; Reagent; 1 uL; Luciferase enzyme.
6; Detection; Luminescence, ViewLux microplate reader.
NOTES (numbers refer to Sequence numbers above)
1. 3 uL of luciferase substrate mixture containing D-luciferin and ATP (final concentrations of 10 uM and 10 uM, respectively) in assay buffer (10 mM Mg-acetate, 0.01% Tween-20, 0.05% bovine serum albumin, 50 mM Tris acetate, pH 7.6) was dispensed into all wells of a 1536-well assay plate (solid-bottom white plate; Greiner Bio One, Monroe, NC).
2. A Wako Pin-tool (Wako Automation, Richmond, VA) was used to transfer 16 nL of compounds (consisting of 7-plates in qHTS format, final concentration range 18.3 nM to 114 uM) or control PTC124 (final concentration range 1.22 nM to 40 uM).
3. 15 min. incubation at room temperature protected from light.
4. 1 uL of luciferase enzyme (final concentration 10 nM, Photinus pyralis luciferase) or buffer was dispensed for a final assay volume of 4 uL.
5. Plates were centrifuged (121xg, 15 seconds) and incubated for 5 minutes.
6. Samples were read for luminescence on a ViewLux CCD imager (PerkinElmer). Data were normalized to no-enzyme (0% activity) and no-inhibitor (DMSO; 100%) controls and the resulting percent inhibition data were fitted to a 4-parameter Hill equation using NCATS in-house software.

SMILES	outcome	activity change, negative = inhibition
CC1CC(O)CC(C)(C)C1(O)CCO (stereo not given)	inactive [at 86.2 µM]	
COc1cc(/C=C/C(=O)OC2CC(OC(C)=O)C(OC(C)=O)C3C2CCC2C(=O)OC(c4ccoc4)CC23C)ccc1O[C@@H]1O[C@H](CO)[C@@H](O)[C@H](O)[C@H]1O (stereo not given in full)		4.67% [at 25.7 µM] (inactive)
C[C@@H]1CC[C@H]2C(C)(C)[C@H](O)[C@H](O)C[C@]2(C)[C@@]12Cc1c(O)cc3c(c1O2)CNC3=O		4.2% (inactive)
OC[C@H]1O[C@@H](Oc2cc(O)cc(/C=C/c3ccc(O)cc3)c2)[C@H](O)[C@@H](O)[C@@H]1O		-22% (inactive)
CCCC1=CC2=C(CO1)C(=O)C(C)(OC(=O)c1c(C)cc(OC)cc1O)C(O)C2 (stereo not given)		-2.16% [at 25.7 µM] (inactive)
CC(C)C1=CCC(C)(O)C(OC2OC(CO)C(O)C(O)C2O)C1 (stereo not given)		3.2% (inactive)
C[C@@H]1O[C@@H](O[C@H]2[C@H](OC(=O)[C@]34CCC(C)(C)C[C@H]3C3=CCC5[C@@]6(C)CC[C@H](O[C@@H]7O[C@H](CO[C@@H]8OC[C@H](O)[C@H](O)[C@H]8O)[C@@H](O)[C@H](O)[C@H]7O)C(C)(C)C6CC[C@@]5(C)[C@]3(C)C[C@H]4O)OC[C@@H](O)[C@@H]2O)[C@H](O)[C@H](O)[C@H]1O[C@@H]1OC[C@H](O)[C@H](O[C@@H]2OC[C@@H](O)[C@H](O)[C@H]2O)[C@H]1O (stereo not given in full)		1.47% [at 11.6 µM] (inactive)
C1CCN2CC3C[C@@H](CN4CCCC[C@@H]34)[C@H]2C1	inactive	
COC(=O)C12C(=O)C(C)=C(O)C1(C)C(C)=CC1C34CCC(OC3=O)C(C)(C)C4CCC12C (stereo not given)	inactive [at 25.7 µM]	
C=C1CC[C@@H]2[C@](C)(CO[C@@H]3O[C@H](CO)[C@@H](O)[C@H](O)[C@H]3O)CCC[C@@]2(C)[C@@H]1CCC1=CCOC1=O		2.69% [at 25.7 µM] (inactive)
CO[C@@H]1CC[C@H](OC[C@]2(COC(=O)c3ccc(C)[nH]3)[C@H](OC(C)=O)CC[C@@]3(C)[C@@H]4CC=C(C)[C@@H](C5=C(O)C(=O)OC5O)[C@]4(C)CC[C@@H]32)O[C@H]1C (stereo not given in full)		3.72% [at 25.7 µM] (inactive)
CC1CCC2C(C)(C)C(O)CCC2(C)C12Cc1c(O)cc3c(c1O2)C(N)=NC3 (stereo not given)		4.37% (inactive)
C/C=C/C=C/C=C/C(=O)O[C@@H]1C=C(CO)C(O)(C(=O)O)[C@@]2(C)CCCC(C)(C)[C@H]12 (stereo not given in full)		0.222% [at 25.7 µM] (inactive)
CCOc1c2c(c(OCC)c3ccccc13)C(=O)N(c1ccc(CC(=O)NS(=O)(=O)c3ccccc3)cc1)C2	inactive	
O=C(/C=C/c1ccccc1)OCC1=CC[C@@H]2C(C(=O)O)=CO[C@@H](O[C@@H]3O[C@H](CO)[C@@H](O)[C@H](O)[C@H]3O)[C@H]12		0.218% [at 25.7 µM] (inactive)
C[C@@H]1CCC2C(C)(C)[C@H](O)CC[C@]2(C)[C@@]12Cc1c(O)cc3c(c1O2)CN(CCO)C3=O (stereo not given in full)	inactive [at 25.7 µM]	
O=C(O)c1n[nH]c2c1C[C@H]1C[C@@H]21	inactive	
CC1(C(=O)O)CCCC2(C)C1CCC13CC(CCC21)C1(CO)OC31 (stereo not given)	inactive	
CCOc1cc2ncc(C#N)c(Nc3ccc(OCc4ccccn4)c(Cl)c3)c2cc1NC(=O)/C=C/CN(C)C	inactive [at 25.7 µM]	
OCC1OC(Oc2cc(O)c3c(c2)OC(c2ccc(O)cc2)C(O)C3)C(O)C1O (stereo not given)	inactive [at 25.7 µM]	

SMILES	outcome	activity change, negative = inhibition
CCC(=O)N[C@@H]1Cc2ccccc2[C@H](c2ccccc2)C1		0.141% (inactive)
CC[C@H]1OC(=O)[C@H](C)[C@@H](O[C@H]2C[C@@](C)(OC)[C@@H](O)[C@H](C)O2)[C@H](C)[C@@H](O[C@@H]2O[C@H](C)C[C@H](N(C)C)[C@H]2O)[C@@](C)(O)C[C@@H](C)[C@@H]2N[C@@H](COCCOC)OC([C@H]2C)[C@]1(C)O		2.62% (inactive)
CC1(C)CC[C@]2(C(=O)O)CC[C@]3(C)C(=CCC4[C@@]5(C)C[C@@H](O)[C@H](O)C(C)(C)C5CC[C@]43C)[C@@H]2[C@@H]1O (stereo not given in full)		-3.61% [at 25.7 µM] (inactive)
CC1(C)CCC(C)(C)c2cc3c(cc21)Sc1ccccc1N=C3c1ccc(C(=O)O)cc1		0.975% (inactive)
CCC/C=C/C(=O)O[C@H]1CC(C)(C)CC2[C@]13[C@H](O)O[C@@]21CCC2[C@@]4(C)CC[C@H](O[C@@H]5O[C@H](C(=O)O)[C@@H](O)[C@H](O[C@@H]6O[C@H](CO)[C@H](O)[C@H](O)[C@H]6O[C@@H]6O[C@@H](C)[C@H](O)[C@@H](O)[C@H]6O[C@@H]6OC[C@](O)(CO)[C@H]6O)[C@H]5O[C@@H]5O[C@H](CO)[C@H](O)[C@H](O)[C@H]5O)C(C)(C)C4CC[C@@]2(C)[C@]1(C)C[C@H]3OC(C)=O (stereo not given in full)	inactive [at 11.6 µM]	
CC(C)CNC(=O)/C=C/CCCCc1ccc2c(c1)OCO2		-4.23% (inactive)
CCC(C)/C=C(C)/C=C/C1=CC2=C(Cl)C(=O)C(C)(OC(C)=O)C(=O)C2=CN1CCCC(=O)O (stereo not given)		3.52% [at 25.7 µM] (inactive)
CO[C@@H]1COCC[C@@H]1N[C@@H]1CC[C@@](C(=O)N2CCc3ncc(C(F)(F)F)cc3C2)(C(C)C)C1	inactive [at 25.7 µM]	
CNC(=O)O[C@H]1COc2ccc(N3CCN(C4COC4)CC3)cc2[C@@H]1NC(=O)c1ccc(F)cc1	inactive	
C=CC(C)(O)CO[C@@H]1O[C@H](CO)[C@@H](O)[C@H](O)[C@H]1O (stereo not given in full)		-1.98% (inactive)
O=C(Nc1cccnn1)N1CCC(=Cc2cccc(Oc3ccc(C(F)(F)F)cn3)c2)CC1		4.06% (inactive)
CC1=CC(=O)CC(C)(C)C1(O)CCC(C)O (stereo not given)	inactive	
CC1(C)OC(=O)C(OCC2CC2)=C1c1ccc(S(C)(=O)=O)cc1		4.88% (inactive)
CC1NC(=O)CNC(=O)C(C(C)C)NC(=O)C2CCCN2C(=O)C(C(C)C)NC(=O)C(Cc2c[nH]c3ccccc23)NC1=O (stereo not given) (cyclo(GAWVPV); configuration not given here)	inactive [at 25.7 µM]	
O=C(/C=C/c1ccc(O)cc1)O[C@H]1[C@@H]2C=CO[C@@H](O[C@@H]3O[C@H](CO)[C@@H](O)[C@H](O)[C@H]3O)[C@@H]2[C@@]2(CO)O[C@@H]12	inactive [at 25.7 µM]	
CC(=O)OC[C@@]12[C@@H](OC(C)=O)C[C@@H](C)[C@](C)([C@@H]3C[C@H]4C=CO[C@H]4O3)[C@H]1CCC[C@]21CO1	inactive [at 25.7 µM]	
NC(Cc1c[nH]c2ccccc12)C(=O)NC(CCC(=O)O)C(=O)O (stereo not given)		-8.51% (inactive)
CC1CCC2(O1)C(C)(C)CC(O[C@@H]1O[C@H](CO[C@@H]3OC[C@](O)(CO)[C@H]3O)[C@@H](O)[C@H](O)[C@H]1O)CC2(C)O (stereo not given in full)		4.26% [at 25.7 µM] (inactive)
OC[C@H]1O[C@@H](n2cnc3c2NC=NC[C@H]3O)C[C@@H]1O		-4.79% (inactive)
CC(C)NC[C@H](O)COc1ccc(CCOCC2CC2)cc1	inactive	
